Source: PubChem (several laboratories)
RecA splice inh = Mtb RecA intein splicing inhibitors, primary screen, biochemical, fluorescence, HTS | AID 2221, 2009 | inhibition, % (concentration not given with the values) | Protein RecA (Mycobacterium tuberculosis (strain ATCC 25618 / H37Rv)), P9WHJ3 | cell-free RecA intein splicing | 290,000 tested, 0.75% active; in the data active = inhibition above about 30%;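 note: 0% = vehicle wells and 100% = reference inhibitor control wells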
Target sequence (P9WHJ3 whole entry, looked up, canonical isoform): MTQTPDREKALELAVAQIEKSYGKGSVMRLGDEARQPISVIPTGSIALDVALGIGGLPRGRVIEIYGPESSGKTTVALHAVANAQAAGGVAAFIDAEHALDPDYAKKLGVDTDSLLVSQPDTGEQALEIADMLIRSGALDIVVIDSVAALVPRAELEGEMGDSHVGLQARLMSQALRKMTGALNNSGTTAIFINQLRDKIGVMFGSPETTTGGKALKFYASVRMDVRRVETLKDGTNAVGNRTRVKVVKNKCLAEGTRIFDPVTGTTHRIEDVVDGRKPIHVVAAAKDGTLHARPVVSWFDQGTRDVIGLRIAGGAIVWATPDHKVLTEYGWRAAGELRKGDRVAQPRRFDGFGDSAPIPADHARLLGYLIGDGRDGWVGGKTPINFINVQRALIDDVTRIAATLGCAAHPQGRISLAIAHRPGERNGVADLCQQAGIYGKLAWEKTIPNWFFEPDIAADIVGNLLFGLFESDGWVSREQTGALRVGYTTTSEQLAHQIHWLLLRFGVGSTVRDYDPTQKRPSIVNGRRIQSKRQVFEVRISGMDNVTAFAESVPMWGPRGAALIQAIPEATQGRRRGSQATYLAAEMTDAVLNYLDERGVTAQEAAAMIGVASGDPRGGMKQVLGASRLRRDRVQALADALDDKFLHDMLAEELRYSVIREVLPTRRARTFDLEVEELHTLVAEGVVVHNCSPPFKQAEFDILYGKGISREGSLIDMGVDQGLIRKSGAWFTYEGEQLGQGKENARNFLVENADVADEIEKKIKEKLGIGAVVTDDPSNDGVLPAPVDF
UGM FP inh = M. tuberculosis UGM enzyme inhibitors, primary screen, biochemical, fluorescence polarization, single point; AID 504406, 2011; UDP-galactopyranose mutase (Mycobacterium tuberculosis (strain ATCC 25618 / H37Rv)), …; inhibition, % at 10 µM; purified UGM, fluorescence polarization probe displacement; 320,000 tested, 0.06% active; in the data active = inhibition above about 10%, passing the limit was not always enough
Mtb hypoxia rep = PubChem AID 1159583 | M. tuberculosis hypoxia-regulated fluorescent reporter, fluorescence | fluorescence inhibition, % (test concentration not listed) | 300,000 tested, 0.1% active; in the data active = fluorescence inhibition mostly above about 23%, no sharp cut-off; inactive = mostly below about 17%
FadD28 binding = inhibitors of FadD28 bisubstrate probe binding, primary screen, biochemical, fluorescence polarization, single point | 360,000 tested, 0.22% active | Mycobacterium tuberculosis FadD28 fatty-acid-AMP ligase | AID 588549, 2011 | inhibition, % at 12.5 µM; in the data active = inhibition above about 8.5%, passing the limit was not always enough
Rv3671c inh = Rv3671c serine protease inhibitors, primary screen, biochemical, fluorescence polarization, M. tuberculosis H37Rv. P9WHR9. inhibition, % at 5.96 µM. 320,000 tested, 0.048% active;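 note: extracellular domain of Rv3671c used as enzyme; 0% = enzyme with DMSO and 100% = no enzyme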
Rv3671c cf = Rv3671c serine protease inhibitors, retest, confirmation, biochemical, fluorescence polarization, M. tuberculosis H37Rv. shares compounds with Rv3671c inh. AID 2761, 2010. 140 tested, 40% active. inhibition, % at 5.96 µM
DNA intercal FP = counter-screen: DNA intercalators; shares compounds with UGM FP inh; acridine orange-DNA binding, fluorescence polarization; AC50, µM; 35 tested, 60% active;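 active = fitted AC50 no greater than ten times the top concentration tested, cut at about 17 µM in these data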
An asterisk follows results filed as active; i = inactive; ? = inconclusive; nt = no result given; + = active, no number. Only some compounds are listed: those with a hit (about 0.92% of all), similar ones and a draw of the others. Cut-off read from the data, not from the text of the source, unless noted: active = inhibition above about 38%; inactive = the rest.

SMILES | RecA splice inh | UGM FP inh | Mtb hypoxia rep | FadD28 binding | Rv3671c inh | Rv3671c cf | others
Cc1cc(C)c2nc(C(F)(F)F)nc(NCCCN3CCCC3=O)c2c1 | -2 | 0 | -8 | -1 | 0 | nt | DNA intercal FP=>35
CC(C)CSC1=NSC2=NC(=O)/C(=C\c3coc4ccccc4c3=O)C(=N)N12 | -5 | -12 | 13 | 14* | -17 | nt | DNA intercal FP=17*
CNc1ccc2c3c(cccc13)C(=O)N(C)C2=O | -295 | ? | nt | 4 | 77* | 69*
Cn1cnnc1SCC(=O)NN=Cc1ccc(OCC(N)=O)cc1 | nt | nt | -4 | nt | nt | nt
COc1ccc(C(=O)NN=Cc2coc3ccc(Cl)cc3c2=O)cc1 | nt | nt | 4 | nt | nt | nt
CCOC(=O)C1=C(NC(=S)NC(=O)c2ccccc2)c2ccccc2CC1C(C)C (stereo not given) | 5 | -6 | nt | -1 | 55* | -12
COc1ccc(C=NNC(=S)NCC2CCCO2)cc1 (stereo not given) | nt | nt | -3 | nt | nt | nt
N=c1n(Cc2ccc(Cl)cc2)c2ccccc2n1CC(O)COc1ccccc1 (stereo not given) | 14 | 3 | -4 | -4 | -12 | nt
C=CCNC(=S)N1CCN(C2CCCCC2)CC1 | 2 | 1 | 13 | -4 | 40* | -1
COc1cc2c(cc1OC)C(c1cc(Br)c(OC)c(OC)c1)CC(=O)N2 (stereo not given) | -3 | -1 | 3 | -2 | nt | nt
COc1ccc(C2CC(=O)C=C(c3ccc(O)cc3)C2)cc1OC (stereo not given) | nt | nt | 5 | nt | nt | nt
COc1cccc2c1C(=O)c1c(O)c3c(c(O)c1C2=O)CC(O)(C(=O)CO)CC3OC1CC(N)C(O)C(C)O1 (stereo not given) | nt | nt | nt | nt | nt | nt | DNA intercal FP=6.8*
CN=CC1=C(O)c2ccccc2C1=O | -2 | 1 | 8 | -2 | -4 | nt
CN(C)/C=C1\C=C2C(=O)c3ccccc3N2C1=O | i | 103* | nt | 4 | 12 | nt | DNA intercal FP=0.46*
COc1ccc(C)cc1N(CC(=O)NN=Cc1ccccc1C(=O)O)S(=O)(=O)c1ccccc1 | nt | nt | -4 | nt | nt | nt
CCCCNC(=O)COC(=O)c1ccc(Cl)c(S(N)(=O)=O)c1 | nt | 0 | nt | 0 | 43* | -5
C/C(C=NNC(=O)CCn1nnc2ccccc21)=C\c1ccccc1 | nt | nt | 0 | nt | nt | nt
CC1C2C[C@@]34COC(=O)C3=CC=CC4[C@@]13CC(c1ccoc1)OC3O2 (stereo not given in full) | nt | nt | 1 | nt | nt | nt
O=C1c2ccccc2-c2onc3ccc(NCCCn4ccnc4)c1c23 | 30 | 83* | 9 | nt | 131* | 135* | DNA intercal FP=2.5*
CC(/C=C/c1ccccc1)=NNC(=O)C(O)c1ccccc1 (stereo not given) | nt | nt | -4 | nt | nt | nt
C/C=C/c1ccc2c(c1)O[C@@H](CN(C)C(=O)Nc1cc(F)ccc1F)[C@H](C)CN([C@@H](C)CO)S2(=O)=O | nt | nt | nt | nt | nt | nt | DNA intercal FP=>35
Cc1sc2ncnc(Sc3ccccc3C(=O)O)c2c1C | -3 | -1 | 3 | -3 | -3 | nt
Cc1oc(-c2ccccc2Cl)nc1CN(C)C(C)c1ccon1 (stereo not given) | 1 | 1 | 11 | -1 | -4 | nt
CC(=O)Nc1cccc(N)c1 | nt | 1 | 0 | -2 | -4 | nt | DNA intercal FP=>35
COc1cc(C(=O)NNC(=O)CCOc2ccccc2C)cc(OC)c1OC | nt | 0 | 5 | 0 | 1 | nt
SMILES | RecA splice inh | UGM FP inh | Mtb hypoxia rep | FadD28 binding | Rv3671c inh | Rv3671c cf | others
Cc1ccc(/C=C2/SC(=S)N(CCCC(=O)Nc3ccc(O)cc3)C2=O)cc1 | 13 | nt | 2 | -4 | nt | nt
CCc1[nH]nc2c1C(c1ccc(Br)s1)C(C#N)=C(N)O2 (stereo not given) | nt | -1 | 2 | -10 | -7 | nt
NNC(=O)c1cc2ccccc2cc1O | -9 | 2 | 4 | -4 | 37* | -5
N#Cc1ccc(C23OCCN2CCn2nc4ccccc4c23)cc1 (stereo not given) | nt | 5 | -2 | -2 | 5 | nt
Nc1ccc(O)c2c1C(=O)c1ccccc1C2=O | 42* | 4 | nt | 4 | 56* | 38*
Cc1ccc(OCCn2cc(/C=N/NC(=O)c3ccncc3)c3ccccc32)cc1 | 0 | 4 | nt | 0 | 40* | 26
CCOC(=O)C1C2COc3ccc(C)cc3C2N2C(=O)c3ccc(C)cc3NC(=O)[C@@]12C (stereo not given in full) | nt | nt | 1 | nt | nt | nt
COc1cccc(NC(=O)Nc2nc(SC)ns2)c1 | 3 | 3 | -15 | 2 | -6 | nt
Cc1cc(O)ccc1N=Cc1c(C(F)(F)F)[nH][nH]c1=O | -6 | 5 | 18 | 1 | 99* | -4
